Bioassay records: PubChem, several laboratories
Compounds with a hit are over-represented: about 4% of the library has one in this group of screens.
RecA intein inh: Mtb RecA intein splicing inhibitors, primary screen, biochemical, fluorescence, HTS | inhibition, % (no concentration beside the values) | actives 0.75% (n = 290,000) | cell-free RecA intein splicing | Protein RecA (Mycobacterium tuberculosis (strain ATCC 25618 / H37Rv)), P9WHJ3; in the data active means inhibition above about 30%;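 further: 0% = vehicle wells and 100% = reference inhibitor control wells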
Mtb betalactam: beta-lactam sensitization of Mtb H37Rv, H37Rv | inhibition, % at 25 µM | actives 0.27% (n = 330,000) | AID 434955, 2010 | M. tuberculosis H37Rv growth with meropenem, percent inhibition;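 further: growth measured after seven days incubation then overnight dye step; 0% = bacteria only wells and 100% = bacteria with antibiotic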
UGM FP inh: M. tuberculosis UGM enzyme inhibitors, primary screen, biochemical, fluorescence polarization, single point | AID 504406, 2011 | purified UGM, fluorescence polarization probe displacement | inhibition, % at 10 µM | actives 0.06% (n = 320,000); in the data active means inhibition above about 10%, passing the limit was not always enough
Rv3671c inh: Rv3671c serine protease inhibitors, primary screen, biochemical, fluorescence polarization, M. tuberculosis H37Rv. AID 2606, 2010. inhibition, % at 5.96 µM. actives 0.048% (n = 320,000); in the data active means inhibition above about 38%;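 further: extracellular domain of Rv3671c used as enzyme; 0% = enzyme with DMSO and 100% = no enzyme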
GDH-TPI counter: GDH-TPI coupling enzyme inhibitors, primary screen, artefact control for M. tuberculosis FBA inhibitor project, biochemical, absorbance, full deck; GDH-TPI coupled enzyme counterscreen, NADH absorbance; inhibition, % at 4.8 µM; actives 1.2% (n = 360,000); AID 588335, 2011; in the data active means inhibition above about 30%;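 further: 0% = DMSO wells and 100% = wells lacking the enzyme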
Mtb FBA inh: Mtb FBA enzyme inhibitors, primary screen, biochemical, fluorescence, strain H37Rv | Fructose-bisphosphate aldolase (Mycobacterium tuberculosis (strain ATCC 25618 / H37Rv)), … | purified M. tuberculosis FBA, fluorescence read-out | inhibition, % at 1 µM | actives 2.3% (n = 360,000) | AID 588726, 2011; in the data active means inhibition above about 27%;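 further: 0% = vehicle and 100% = reference inhibitor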
Target sequence (P9WQA3 whole entry, looked up): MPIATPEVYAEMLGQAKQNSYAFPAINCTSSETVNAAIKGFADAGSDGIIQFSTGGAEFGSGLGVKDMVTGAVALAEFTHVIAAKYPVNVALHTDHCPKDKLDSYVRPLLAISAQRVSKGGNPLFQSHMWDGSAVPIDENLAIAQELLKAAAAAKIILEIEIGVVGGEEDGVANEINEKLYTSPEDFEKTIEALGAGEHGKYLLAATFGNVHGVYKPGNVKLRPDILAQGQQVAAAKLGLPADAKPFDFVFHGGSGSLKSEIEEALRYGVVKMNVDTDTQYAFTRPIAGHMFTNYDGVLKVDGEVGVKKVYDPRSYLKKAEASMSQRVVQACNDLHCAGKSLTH
GFP chromophore: counter-screen: blocks GFP chromophore formation, dose response, counter-screen, biochemical, fluorescence, homogeneous. shares compounds with RecA intein inh. cell-free GFP chromophore formation. EC50, µM. actives 83% (n = 2,100)
Numbers without * were called inactive; ? = inconclusive; . = not tested or not shown. Unless noted, how the calls were made is not given here.

SMILES	RecA intein inh	Mtb betalactam	UGM FP inh	Rv3671c inh	GDH-TPI counter	Mtb FBA inh	GFP chromophore
O=c1cc(C23CC4CC(CC(C4)C2)C3)[nH][nH]1	91*	6	-2	-1	-1	-3	10*
O=[N+]([O-])c1c(NCc2ccco2)ccc2nonc12	42*	-6	-1	5	-9	0	20*
Cc1ccc(S(=O)(=O)N[C@@H](Cc2ccccc2)C(=O)CCl)cc1	93*	0	0	10	-7	1	1.9*
O=C(O)/C=C/c1ccc(S(=O)(=O)Nc2ccccc2C(=O)Nc2ccc(F)cc2)cc1	1	0	2	-1	15	-2	.
C[C@H]1CNC(=O)c2c(C(=O)Nc3ccc(CNC(=O)OC(C)(C)C)cc3)ncn21	.	.	.	.	9	3	.
COc1ccc(NC(=O)CN(C)C(=O)Cc2n[nH]c(=O)c3ccccc23)cc1	-1	-4	3	-8	5	4	.
CCOC(=O)c1c(N)c2cc([N+](=O)[O-])ccc2n1C	-1	-9	4	-3	5	2	.
CCCCCCNC(=O)C(C#N)c1nc2ccccc2nc1N1CCCC1 (stereo unspecified)	-37	15	2	-3	5	4	.
COc1ccc(C(c2c(C)[nH]n(-c3ccccc3)c2=O)c2c(C)[nH]n(-c3ccccc3)c2=O)cc1OC	98*	7	1	-214	-4	-3	1.3*
CC(C)C(NC(=O)c1ccccc1F)C(=O)NCc1ccc(F)cc1 (stereo unspecified)	0	1	-2	-1	9	-2	.
O=C1c2cccnc2C(=O)N1Cc1ccc(S(=O)(=O)N2CCOc3ccc(Cl)cc32)cc1	2	0	1	-2	-6	0	.
O=C1c2ccccc2-n2c1nc1ccccc1c2=O	71*	98	-1	-7	13	-2	1.3*
CC(=O)NC(c1ccc(Cl)cc1)c1c(O)ccc2ccc(O)cc12 (stereo unspecified)	59*	-2	-1	-5	0	8	12*
CN1CCN2c3ccc(N)cc3CC3(C(=O)NC(=O)NC3=O)C2C1 (stereo unspecified)	55*	.	.	.	3	1	>38
O=C(O)c1ccccc1NC(=O)C1CCCO1 (stereo unspecified)	0	6	4	10	2	5	.
Cc1ccc(SCc2[nH]nc3c2C(c2ccco2)C(C#N)=C(N)O3)cc1 (stereo unspecified)	73*	5	1	0	-5	-5	25*
O=C(NCc1cccc(C(F)(F)F)c1)c1ccc2nc([C@@H]3O[C@H](CO)[C@@H](O)[C@H]3O)[nH]c2c1	.	.	.	.	5	-1	.
Cc1ccc(C2C(C#N)=C(N)Oc3n[nH]c(C)c32)cc1 (stereo unspecified)	77*	1	-2	-5	-6	0	19*
O=c1ccc(-c2ccccc2)nn1Cc1ccc(F)cc1	-3	?	1	-2	8	0	.
Cc1ccc(SCc2[nH]nc3c2C(c2ccc(C)o2)C(C#N)=C(N)O3)cc1 (stereo unspecified)	37*	?	5	-43	4	1	>12
COc1cc(C2(c3ccc(O)c(OC)c3)C(=O)Nc3c(Br)cc(Br)cc32)ccc1O	49*	7	4	0	-2	-1	12*
O=C1C(Cl)=C(N2CCOCC2)C(=O)N1c1cccc(Cl)c1	84*	98	1	-11	17	-1	2.8*
Cc1[nH]nc2c1C(CC(C)C)C(C#N)=C(N)O2 (stereo unspecified)	72*	-2	-1	-4	0	3	21*
CCn1c(COc2cccc3ccccc23)nnc1SCC(N)=O	3	4	0	-3	-8	-1	>38
COc1ccc(-c2[nH]nc3c2C(c2ccccc2OC(=O)N2CCOCC2)C(C#N)=C(N)O3)cc1 (stereo unspecified)	71*	-4	-3	-2	-7	0	21*
